# In PMC11006913:
# Changes are numbered by the printed parent chain.
# Tests used:
# Test in all cases: PBM; 200 nM protein, PBS
# Settings in all cases: dsDNA, one strand shown
# HESX1 [1] = biological target: HESX1 (Homo sapiens, UniProt Q9UBX0 95-180, R165K)
# HESX1 [2] = biological target: HESX1 (Homo sapiens, UniProt Q9UBX0 95-180)
# HESX1 [3] = biological target: HESX1 (Homo sapiens, UniProt Q9UBX0 95-180, P111T)
# HOXB4 [4] = biological target: HOXB4 (Homo sapiens, UniProt P17483 148-234)
# VENTX [5] = biological target: T1, VENTX (Homo sapiens, UniProt O95231 78-163, R121Q)
# T1 sequence: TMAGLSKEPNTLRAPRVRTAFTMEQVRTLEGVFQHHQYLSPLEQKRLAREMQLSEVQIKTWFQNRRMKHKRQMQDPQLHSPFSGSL
# HOXB9 = HOXB9 (Homo sapiens, UniProt P17482 171-250, T197M)
# VENTX [6] = biological target: T2, VENTX (Homo sapiens, UniProt O95231 78-163)
# T2 sequence: T1 sequence with Q44R
# VENTX [7] = biological target: T3, VENTX (Homo sapiens, UniProt O95231 78-163, Y115F)
# T3 sequence: T1 sequence with Y38F, Q44R
# HOXB4 [8] = biological target: HOXB4 (Homo sapiens, UniProt P17483 148-234, V174I)
# HOXA4 [9] = biological target: HOXA4 (Homo sapiens, UniProt Q00056 201-287, W262R)
# HOXA2 [10] = biological target: HOXA2 (Homo sapiens, UniProt O43364 129-215, R185T)
# HOXA4 [11] = biological target: HOXA4 (Homo sapiens, UniProt Q00056 201-287, R217L)
# HOXA2 [12] = biological target: HOXA2 (Homo sapiens, UniProt O43364 129-215, R185K)
# HOXA4 [13] = biological target: HOXA4 (Homo sapiens, UniProt Q00056 201-287)
# VAX1 [14] = biological target: VAX1 (Homo sapiens, UniProt Q5SQQ9 86-172)
# VAX1 [15] = biological target: VAX1 (Homo sapiens, UniProt Q5SQQ9 86-172, T142I)
# HOXA2 [16] = biological target: HOXA2 (Homo sapiens, UniProt O43364 129-215, Y150S)
# HOXA4 [17] = biological target: HOXA4 (Homo sapiens, UniProt Q00056 201-287, W262F)
# HOXA2 [18] = biological target: HOXA2 (Homo sapiens, UniProt O43364 129-215)
# VAX1 [19] = biological target: VAX1 (Homo sapiens, UniProt Q5SQQ9 86-172, K157R)
# Sequence of VAX1 (Homo sapiens, UniProt Q5SQQ9 86-172, K157R) (Q5SQQ9 86-172 K157R): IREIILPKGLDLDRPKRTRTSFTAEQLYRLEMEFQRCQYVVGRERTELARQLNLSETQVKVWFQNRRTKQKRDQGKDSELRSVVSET
# Sequence of HOXB4 (Homo sapiens, UniProt P17483 148-234) (P17483 148-234): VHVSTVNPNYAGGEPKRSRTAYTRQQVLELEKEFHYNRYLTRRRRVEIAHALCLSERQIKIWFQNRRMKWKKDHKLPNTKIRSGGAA
# Sequence of HESX1 (Homo sapiens, UniProt Q9UBX0 95-180) (Q9UBX0 95-180): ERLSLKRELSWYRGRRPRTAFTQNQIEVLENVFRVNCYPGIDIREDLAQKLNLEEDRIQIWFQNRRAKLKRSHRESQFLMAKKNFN
# Sequence of HOXB9 (P17482 171-250 T197M): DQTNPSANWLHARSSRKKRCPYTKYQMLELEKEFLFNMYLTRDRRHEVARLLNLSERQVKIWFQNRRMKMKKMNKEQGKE
# Sequence of HESX1 (Homo sapiens, UniProt Q9UBX0 95-180, P111T) (Q9UBX0 95-180 P111T): as the sequence (Q9UBX0 95-180) above, with P17T counted along it
# Sequence of HESX1 (Homo sapiens, UniProt Q9UBX0 95-180, R165K) (Q9UBX0 95-180 R165K): as the sequence (Q9UBX0 95-180) above, with R71K counted along it
# Sequence of HOXB4 (Homo sapiens, UniProt P17483 148-234, V174I) (P17483 148-234 V174I): as the sequence (P17483 148-234) above, with V27I counted along it
# Sequence of VAX1 (Homo sapiens, UniProt Q5SQQ9 86-172, T142I) (Q5SQQ9 86-172 T142I): as the sequence (Q5SQQ9 86-172 K157R) above, with T57I, R72K counted along it
# Sequence of VAX1 (Homo sapiens, UniProt Q5SQQ9 86-172) (Q5SQQ9 86-172): as the sequence (Q5SQQ9 86-172 K157R) above, with R72K counted along it
# Sequence of HOXA2 (Homo sapiens, UniProt O43364 129-215, Y150S) (O43364 129-215 Y150S): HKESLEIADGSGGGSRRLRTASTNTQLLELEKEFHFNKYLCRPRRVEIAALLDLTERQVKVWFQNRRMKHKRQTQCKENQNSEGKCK
# Sequence of HOXA4 (Homo sapiens, UniProt Q00056 201-287) (Q00056 201-287): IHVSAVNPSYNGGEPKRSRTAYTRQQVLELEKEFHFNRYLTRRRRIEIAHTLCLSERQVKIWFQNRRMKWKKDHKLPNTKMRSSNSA
# Sequence of HOXA2 (Homo sapiens, UniProt O43364 129-215, R185K) (O43364 129-215 R185K): as the sequence (O43364 129-215 Y150S) above, with S22Y, R57K counted along it
# Sequence of HOXA2 (Homo sapiens, UniProt O43364 129-215) (O43364 129-215): as the sequence (O43364 129-215 Y150S) above, with S22Y counted along it
# Sequence of HOXA4 (Homo sapiens, UniProt Q00056 201-287, W262R) (Q00056 201-287 W262R): as the sequence (Q00056 201-287) above, with W62R counted along it
# Sequence of HOXA4 (Homo sapiens, UniProt Q00056 201-287, R217L) (Q00056 201-287 R217L): as the sequence (Q00056 201-287) above, with R17L counted along it
# Sequence of HOXA2 (Homo sapiens, UniProt O43364 129-215, R185T) (O43364 129-215 R185T): as the sequence (O43364 129-215 Y150S) above, with S22Y, R57T counted along it
# Sequence of HOXA4 (Homo sapiens, UniProt Q00056 201-287, W262F) (Q00056 201-287 W262F): as the sequence (Q00056 201-287) above, with W62F counted along it
sequence,measurement,setting,value
TAACGATA,binding signal,HESX1 [1],"7.67 upbm affinity estimate (log intensity, higher = more binding, comparable within an allelic series)"
same,binding signal,HESX1 [2],"7.8 upbm affinity estimate (log intensity, higher = more binding, comparable within an allelic series)"
same,binding signal,HESX1 [3],"7.53 upbm affinity estimate (log intensity, higher = more binding, comparable within an allelic series)"
CGTCCCGC,binding signal,HOXB4 [4],"7.48 upbm affinity estimate (log intensity, higher = more binding, comparable within an allelic series)"
same,binding signal,VENTX [5],"7.82 upbm affinity estimate (log intensity, higher = more binding, comparable within an allelic series)"
same,binding signal,HOXB9,"8.41 upbm affinity estimate (log intensity, higher = more binding, comparable within an allelic series)"
same,binding signal,VENTX [6],"7.89 upbm affinity estimate (log intensity, higher = more binding, comparable within an allelic series)"
same,binding signal,VENTX [7],"7.87 upbm affinity estimate (log intensity, higher = more binding, comparable within an allelic series)"
same,binding signal,HOXB4 [8],"7.45 upbm affinity estimate (log intensity, higher = more binding, comparable within an allelic series)"
TGTGATAA,binding signal,HESX1 [1],"7.98 upbm affinity estimate (log intensity, higher = more binding, comparable within an allelic series)"
same,binding signal,HESX1 [2],"8.21 upbm affinity estimate (log intensity, higher = more binding, comparable within an allelic series)"
same,binding signal,HESX1 [3],"7.65 upbm affinity estimate (log intensity, higher = more binding, comparable within an allelic series)"
ATTAATGG,binding signal,HOXB4 [4],"13.4 upbm affinity estimate (log intensity, higher = more binding, comparable within an allelic series)"
same,binding signal,VENTX [5],"12.2 upbm affinity estimate (log intensity, higher = more binding, comparable within an allelic series)"
same,binding signal,HOXB9,"10.3 upbm affinity estimate (log intensity, higher = more binding, comparable within an allelic series)"
same,binding signal,HOXA4 [9],"10.7 upbm affinity estimate (log intensity, higher = more binding, comparable within an allelic series)"
same,binding signal,VENTX [6],"12.7 upbm affinity estimate (log intensity, higher = more binding, comparable within an allelic series)"
same,binding signal,VENTX [7],"11.8 upbm affinity estimate (log intensity, higher = more binding, comparable within an allelic series)"
same,binding signal,HOXA2 [10],"12.6 upbm affinity estimate (log intensity, higher = more binding, comparable within an allelic series)"
same,binding signal,HOXA4 [11],"12.2 upbm affinity estimate (log intensity, higher = more binding, comparable within an allelic series)"
same,binding signal,HOXB4 [8],"14.1 upbm affinity estimate (log intensity, higher = more binding, comparable within an allelic series)"
same,binding signal,HOXA2 [12],"13.4 upbm affinity estimate (log intensity, higher = more binding, comparable within an allelic series)"
same,binding signal,HOXA4 [13],"13.9 upbm affinity estimate (log intensity, higher = more binding, comparable within an allelic series)"
same,binding signal,VAX1 [14],"13 upbm affinity estimate (log intensity, higher = more binding, comparable within an allelic series)"
same,binding signal,VAX1 [15],"12.6 upbm affinity estimate (log intensity, higher = more binding, comparable within an allelic series)"
same,binding signal,HOXA2 [16],"11.1 upbm affinity estimate (log intensity, higher = more binding, comparable within an allelic series)"
same,binding signal,HOXA4 [17],"11.6 upbm affinity estimate (log intensity, higher = more binding, comparable within an allelic series)"
same,binding signal,HOXA2 [18],"12.3 upbm affinity estimate (log intensity, higher = more binding, comparable within an allelic series)"
same,binding signal,VAX1 [19],"12.5 upbm affinity estimate (log intensity, higher = more binding, comparable within an allelic series)"
CGCAGGCG,binding signal,HOXB4 [4],"7.74 upbm affinity estimate (log intensity, higher = more binding, comparable within an allelic series)"
same,binding signal,HOXB4 [8],"7.65 upbm affinity estimate (log intensity, higher = more binding, comparable within an allelic series)"
TAAATTAA,binding signal,HOXB4 [4],"12.9 upbm affinity estimate (log intensity, higher = more binding, comparable within an allelic series)"
same,binding signal,HOXB9,"9.99 upbm affinity estimate (log intensity, higher = more binding, comparable within an allelic series)"
same,binding signal,HOXB4 [8],"13.6 upbm affinity estimate (log intensity, higher = more binding, comparable within an allelic series)"
same,binding signal,VAX1 [14],"12.6 upbm affinity estimate (log intensity, higher = more binding, comparable within an allelic series)"
same,binding signal,HESX1 [3],"10.1 upbm affinity estimate (log intensity, higher = more binding, comparable within an allelic series)"
same,binding signal,VAX1 [15],"12.4 upbm affinity estimate (log intensity, higher = more binding, comparable within an allelic series)"
same,binding signal,VAX1 [19],"12.4 upbm affinity estimate (log intensity, higher = more binding, comparable within an allelic series)"
CGGCGAGC,binding signal,HOXB4 [4],"7.79 upbm affinity estimate (log intensity, higher = more binding, comparable within an allelic series)"
same,binding signal,HOXB4 [8],"7.74 upbm affinity estimate (log intensity, higher = more binding, comparable within an allelic series)"
ATGTATAA,binding signal,HESX1 [1],"7.77 upbm affinity estimate (log intensity, higher = more binding, comparable within an allelic series)"
same,binding signal,HESX1 [2],"7.72 upbm affinity estimate (log intensity, higher = more binding, comparable within an allelic series)"
same,binding signal,HESX1 [3],"7.36 upbm affinity estimate (log intensity, higher = more binding, comparable within an allelic series)"
GACTGGCC,binding signal,HOXB4 [4],"7.7 upbm affinity estimate (log intensity, higher = more binding, comparable within an allelic series)"
same,binding signal,HOXB4 [8],"7.58 upbm affinity estimate (log intensity, higher = more binding, comparable within an allelic series)"
GTCATAAC,binding signal,HESX1 [1],"7.26 upbm affinity estimate (log intensity, higher = more binding, comparable within an allelic series)"
same,binding signal,HESX1 [2],"7.28 upbm affinity estimate (log intensity, higher = more binding, comparable within an allelic series)"
same,binding signal,HESX1 [3],"7.2 upbm affinity estimate (log intensity, higher = more binding, comparable within an allelic series)"
ACTATAGA,binding signal,HESX1 [1],"7.13 upbm affinity estimate (log intensity, higher = more binding, comparable within an allelic series)"
same,binding signal,HESX1 [2],"7.13 upbm affinity estimate (log intensity, higher = more binding, comparable within an allelic series)"
same,binding signal,HESX1 [3],"7.02 upbm affinity estimate (log intensity, higher = more binding, comparable within an allelic series)"
